Structures are written as SMILES. Where “and” joins values, the source holds several entries; their conditions need not be identical. Equal entries are not always repeated. The source holds several records for some structures; these can differ, active in one and inactive in another. Calls of active or inactive are those of the source. Rule for the calls: active = hit-call score of the fitted dose curve at least 0.9, where 1 is the maximum; inactive = score below 0.9.

We go through 39 compounds from PubChem BioAssay (EPA / NIEHS).

Read-out in this experiment: Vascular cell adhesion molecule 1 (VCAM1), VCAM1 (gene 7412)
Description: BSK_hDFCGF_VCAM1: BioMAP Diversity Plus: hDFCGF Assay for Vascular cell adhesion molecule 1 (VCAM1) Biomarker Activity (AID 2283065). To be noted: primary human foreskin fibroblasts; actives raise or lower the signal. The method, then: BSK_hDFCGF is a cell-based, multiplexed-readout assay that uses foreskin fibroblast, a human skin primary cell, with measurements taken at 24 hours after chemical dosing in a 96-well plate.BSK_hDFCGF_VCAM1 is an assay component measured in the BSK_hDFCGF assay. It measures VCAM-1 antibody related to regulation of gene expression using ELISA technology.Data from the assay component BSK_hDFCGF_VCAM1 was analyzed into 1 assay endpoint. This assay endpoint, BSK_hDFCGF_VCAM1, was analyzed with bidirectional fitting relative to DMSO as the negative control and baseline of activity. Using a type of binding reporter, gain or loss-of-signal activity can be used to understand changes in the signaling as they relate to the gene VCAM1. Furthermore, this assay endpoint can be referred to as a primary readout, because this assay has produced multiple assay endpoints where this one serves a signaling function. To generalize the intended target to other relatable targets, this assay endpoint is annotated to the cell adhesion molecules intended target family, where the subfamily is Immunoglobulin CAM.
The levels of cell surface (or secreted, indicated by the prefix "s") biomarker endpoints were measured by ELISA. Overt cytotoxicity to cells in confluent adherent cultures (all systems other than the BT system) was assessed by measuring total protein levels using sulforhodamine B (SRB) staining in parallel cultures at the time of biomarker measurements, indicated as SRB endpoints. For proliferation assays for adherent cell types, individual cell types are cultured at sub-confluence and relative cell numbers quantified by SRB staining at time points optimized for each system (48 h: 3C and CASM3C systems; 72 h: BT and HDF3CGF systems; 96 h: SAg system). SRB was performed by staining cells with 0.1% SRB after fixation with 10% TCA and reading wells at 560 nm.Viability and proliferation of PBMC (T cells) was quantified by Alamar Blue reduction for the SAg and BT systems. For PBMC viability (referred to as PBMC Cytotoxicity within the assay endpoint names), cells were plated (75,000/well in a 96-well plate) and then chemical samples added for 1 h before addition of activators, SEB and TSST-1 (20 ng/mL final concentration each). Cells were incubated for 90 h. Then, Alamar Blue (20 uL/well) (Invitrogen, Cat DAL1100) was added for 6 h, and the plates were read with a fluorescence microplate reader at 546/580 nm (excitation/emission). For PBMC proliferation, cells were plated and activated as above but incubated for only 16 h prior to addition of Alamar Blue. Plates were read after 6 h.
Consider `CCCCCCc1ccc(O)cc1O`, for which the AC50 was 28.1 µM (active).
On to `C=CC(=C)CCC=C(C)C`, for which the outcome was inactive.
On the same count and under the same terms, next, `CNS(=O)(=O)c1cc(C(=O)N2CCC(CCN3C4CCC3CC(n3c(C)nc5ccccc53)C4)(c3cccc(F)c3)CC2)c(Cl)cc1F` (stereo not given): “inactive”; `C=CCCCCCCCCC(=O)O`: “inactive”.
On the same count and under the same terms, the same measure for `Cc1ccc(O)cc1`: “inactive”.
In the case of `CCNc1ccccc1`, the outcome was inactive.
As to `CCCN(C1CCN(C(=O)C2CCNCC2)CC1)[C@@H]1CCc2ccc(OC)cc2C1`, the result was inactive.
Same read-out and setting: next, `Nc1nc2ncc(CNc3ccc(C(=O)N[C@@H](CCC(=O)O)C(=O)O)cc3)nc2c(=O)[nH]1`: “inactive”; `CCCCCCCCCCCCCCCO`: “inactive”.
Same read-out and setting: next, `O=C1OC(=O)C2C3C=CC(C3)C12` (stereo not given): “inactive”.
Turning to `CC(C)=CCC/C(C)=C/CO`, the result was inactive.
The same measure, in the same setting: the same measure for `CNCc1ccc(NC(=O)c2c[nH]c3c2C(=O)CCC3)cc1`: “inactive”; for `CC(C)(O)c1coc(S(=O)(=O)NC(=O)Nc2c3c(cc4c2CCC4)CCC3)c1`: “inactive”.
In the case of `NC(=O)NO`, the outcome was inactive.
The same measure, in the same setting: the same measure for `CC1=CC(=O)CC(C)(C)C1`: “inactive”; for `O=C(O)CC(O)C(=O)O` (stereo not given): “inactive”.
For `C[C@](N)(Cc1ccc(O)c(O)c1)C(=O)O`, the AC50 was 20 µM (active).
With `COC(=O)c1ccccc1O`, the result was inactive.
Consider `On1ccccc1=S`, for which the AC50 was 0.479 µM (active).
As for `CC(C)CCCCCCCOC(=O)CCCCC(=O)OCCCCCCCC(C)C`, the result was inactive.
For `CCc1cc(SCc2sc(-c3ccc(C(F)(F)F)cc3)nc2CN2CCN(c3ccc(OC)cc3)CC2)ccc1OCC(=O)O`, the AC50 was 3.57 µM (active).
In the case of `CC[C@H]1CC[C@H](NCc2cc3c(cc2OC)[C@H]2C[C@H]2C(=O)N3C)[C@H](c2ccccc2)N1`, the result was inactive.
On to `CCOCCOCCOCCO`, for which the outcome was inactive.
Turning to `COC(=O)c1c(Cl)c(Cl)c(C(=O)OC)c(Cl)c1Cl`, the result was inactive.
As to `CCOC(=O)COc1ccc2c(c1)CC(NCC(O)c1cccc(Cl)c1)CC2` (stereo not given), the half-maximal activity concentration (AC50) was 21.9 µM (active).
With `Cc1ccc(N)cc1O`, the result was inactive.
Still for that read-out and setting: the same measure for `CC(C)CC(C)(O)C#CC(C)(O)CC(C)C` (stereo not given): “inactive”.
As to `O=C(O)c1cccc(N(Cc2cccnc2)c2ccc(OC(F)F)c(OC(F)F)c2)c1`, the AC50 is 1.27 µM (active).
With `O=P(OC(CCl)CCl)(OC(CCl)CCl)OC(CCl)CCl`, the outcome was inactive.
Consider `CC[C@H]1OC(=O)[C@H](C)[C@@H](O[C@H]2C[C@@](C)(OC)[C@@H](O)[C@H](C)O2)[C@H](C)[C@@H](O[C@@H]2O[C@H](C)C[C@H](N(C)C)[C@H]2O)[C@](C)(O)C[C@@H](C)C(=O)[C@H](C)[C@@H](O)[C@]1(C)O`, for which the result was inactive.
On to `Cc1ccc(C)c(O)c1`, for which the outcome was inactive.
On the same count and under the same terms, the same measure for `CC(C)CCO`: “inactive”.
Still for that read-out and setting: the same measure for `COC(=O)CC(=O)OC`: “inactive”.
The same measure, in the same setting: next, `O=C(O)c1cccc(Oc2ccccc2)c1`: “inactive”.
`Cn1c(=O)cc(Oc2ccc(F)cc2F)c2cnc(NCC(C)(C)O)nc21`: the half-maximal activity concentration (AC50) is 0.92 µM (active).
As to `Oc1ccc2c(c1)-c1ccccc1C2`, the result was inactive.
`Cn1cnc([N+](=O)[O-])c1Sc1ncnc2nc[nH]c12`: the outcome was inactive; the half-maximal activity concentration (AC50) was 12.6 µM (active) and 16 µM (active).
As to `Cn1c(=O)c2c(ncn2C)n(C)c1=O`, the outcome was inactive.
`O=c1n(CC2CO2)c(=O)n(CC2CO2)c(=O)n1CC1CO1` (stereo not given): the AC50 was 11.6 µM (active).

The term AC50 denotes the midpoint of the concentration-response curve, whichever way the signal moves.
